High-throughput results from PubChem BioAssay.
Only a selection was taken, and hits are over-represented in it overall.
Shiga toxin inh: Shiga toxin inhibition. AID 2315. Vero cells, Shiga toxin protein synthesis inhibition reporter. 9.2% of 290,000 active. inhibition, % at 38.7 µM; in the data active = inhibition mostly above about 28%, no sharp cut-off; inactive = mostly below about 43%; note: 0% is about no effect
AmpC inh detg: AmpC beta-lactamase inhibition with detergent present | P00811 | AmpC hydrolysis of nitrocefin, absorbance 480 nm, 0.01% Triton | Potency, µM (series often up to 114 µM), without a hit: top-dose activity change, negative = inhibition, hits mostly inhibitors | AID 485294 | 0.041% of 370,000 active;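 note: potency is the fitted concentration of half-maximal effect; 0% = no-compound wells and -100% = no-enzyme wells; nearly all actives have a fitted effect of over 25% in size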
Target sequence (P00811 whole entry, looked up): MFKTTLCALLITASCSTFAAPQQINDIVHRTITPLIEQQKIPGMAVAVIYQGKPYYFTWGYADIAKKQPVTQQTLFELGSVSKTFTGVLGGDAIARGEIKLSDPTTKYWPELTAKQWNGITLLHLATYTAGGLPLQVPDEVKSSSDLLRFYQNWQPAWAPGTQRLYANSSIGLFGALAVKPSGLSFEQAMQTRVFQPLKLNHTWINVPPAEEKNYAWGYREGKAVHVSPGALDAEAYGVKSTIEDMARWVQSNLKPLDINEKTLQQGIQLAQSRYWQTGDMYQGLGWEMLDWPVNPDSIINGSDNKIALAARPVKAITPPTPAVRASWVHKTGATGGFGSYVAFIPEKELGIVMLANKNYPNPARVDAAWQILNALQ
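AmpC (5.3 nM in the dispensed reagent) in 20 mM phosphate pH 7.0 with 0.01% (detergent screen) or 0.0001% Triton X-100 was preincubated with compounds for 15 min at room temperature. Nitrocefin was then added from an 800 uM solution, and hydrolysis was followed at 480 nm.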
SARS PLpro yeast: inhibitors of SARS-CoV papain-like protease in yeast | Potency, µM (top dose mostly 32.9 µM), inactives show top-dose activity, positive = growth rescue, usual class: activators | 0.19% of 330,000 active | S. cerevisiae expressing SARS-CoV PLpro, growth rescue; calls by dose curve; note: potency is the fitted concentration of half-maximal effect; 0% is about no effect; nearly all actives have a fitted effect of over 55% in size
CHX counter: affects cycloheximide protein synthesis inhibition readout, counter-screen; max response, %; cell reporter, cycloheximide protein synthesis inhibition counterscreen; 12% of 300,000 active; in the data active = max response mostly above about 13%, no sharp cut-off; inactive = mostly below about 14%; note: read at 38.3 µM for the half of the compounds with a filed dose; 0% is about no effect
AmpC no deterg: blocks E. coli AmpC beta-lactamase in detergent-free assay; P00811; AmpC nitrocefin hydrolysis, absorbance 480 nm, 0.0001% Triton; Potency, µM (top dose mostly 57.1 µM), for the others: top-dose activity change, negative = inhibition, usual class: inhibitors; 0.52% of 330,000 active;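 note: potency is the fitted concentration of half-maximal effect; plate controls were no compound for no effect and no enzyme for full effect; nearly all actives have a fitted effect of over 20% in size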
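20 mM phosphate pH 7.0 + 0.01% (detergent screen) or 0.0001% Triton X-100; 5.3 nM AmpC reagent; cpd preinc 15 min RT; nitrocefin (800 uM stock) to start; A480 q20 s × 4 min; Activity was normalised to no-enzyme and no-compound control wells.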
AMA1 RON2 block: disrupts binding of P. falciparum AMA1 to RON2 | AlphaScreen AMA1-biotinylated RON2 peptide binding | Potency, µM (series often up to 58.2 µM), inactives show at the highest dose activity change, negative = inhibition, hits mostly inhibitors | 0.2% of 360,000 active | AID 720542;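 note: potency is the fitted concentration of half-maximal effect; 0% = vehicle wells and -100% = peptide control; nearly all actives have a fitted effect of over 45% in size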
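AMA1 (3D7) with his tag at 25 nM final met compounds first, then biotinylated RON2 peptide at 25 nM; detection used donor plus acceptor beads, 10 µg/mL apiece, read by AlphaScreen after 30 min at room temperature.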
Numbers without * were called inactive; u = inconclusive; x = no result given; [ ] = dose if it differs, or a comment. Unless noted, calls come from the whole dose curve; as a rule, active = well fitted curve in the direction sought with a large enough effect; inconclusive = small, poorly fitted or top-dose-only effect, or another doubt; inactive = no such curve, though single readings can be large; an effect the other way counts as inactive or inconclusive.

SMILES	Shiga toxin inh	AmpC inh detg	SARS PLpro yeast	CHX counter	AmpC no deterg	AMA1 RON2 block
CCOC(=O)C1(Cc2cccc(F)c2)CCN(C(=O)c2cnccn2)CC1	-14	-3%	0%	-3	38%	16%
O=C(CSc1ccccn1)Nc1ccc(Cl)c([N+](=O)[O-])c1	30	u	-3%	12	-23%	13%
Clc1ccc(-c2nc3n(n2)Cc2ccccc2-3)cc1	118*	-1%	-6%	66*	-10%	23%
CC(C)C[C@@H]1CN(CCCC[C@H]2CNC(=O)C(=O)N2CCC2CCCCC2)C(=O)C(=O)N1CCC1CCCCC1	x	x	x	x	x	7%
O=C(NCCC1=CCCCC1)c1cnsn1	46*	-14%	0%	35*	0%	1%
O=C(/C=C/c1c(Cl)cccc1Cl)N1CCOCC1	x	u	-1%	15	-16%	13%
Cn1ncc(Br)c1C(=O)N1CCc2ccccc21	16	u	-14%	-2	-3%	-7%
CCC(C)Cn1cnc2c(Sc3c([N+](=O)[O-])ncn3C)nc(N)nc21 (centres undefined)	x	x	x	x	x	-1%
c1cncc(-c2nc(N3CCOCC3)c3ccccc3n2)c1	5	-3%	-29%	4	25%	-11%
O=C(/C=C/c1cccs1)Nc1ccc([N+](=O)[O-])cc1	30*	-4%	6%	48*	-29%	-2%
CCOC(=O)c1sc(NC(=O)CSc2nccn2C)nc1C	112*	1%	-3%	35*	-3%	2%
CN(CC(=O)N1CCc2ccccc21)S(=O)(=O)c1cccs1	99*	-13%	-4%	61*	-13%	5%
Clc1ccc(-c2nnc(C3CCCCC3)o2)cc1	97	3%	1%	15	-24%	0%
O=C(Nc1ccccc1)c1cccc(N2C(=O)CCC2=O)c1	-13	-2%	3%	-3	-7%	5%
COc1cccc(NC(=O)COc2ccc(Br)c(C)c2)c1	10	-12%	-13%	12*	-28%	8%
O=C(Nc1ccccc1F)c1ccc(CSc2ccccc2)o1	63*	-12%	-9%	54*	-21%	28%
O=C1CC(N2CCN(c3ccc(C(=O)c4ccc(F)cc4)cc3)CC2)C(=O)N1 (centres undefined)	31	u	-4%	18*	32%	8%
COc1ccc(OCC2CCCN(Cc3nc(CC4CC4)no3)C2)cc1 (centres undefined)	24	8%	-1%	19*	106%	u
O=S(=O)(Nc1ccccc1C(F)(F)F)c1ccc(N2CCCCS2(=O)=O)cc1	x	15%	x	x	x	x
COc1ccccc1-c1nnc(NC(=O)C(C)SC2=NCCS2)s1 (centres undefined)	-4	u	-4%	-2	65%	36%
CCOc1ccc(NC(=O)COC(=O)c2ccc3c(c2)OCCO3)cc1	x	-4%	0%	x	-21%	-2%
O=C(NCCn1cccn1)c1ccc(OC2CCN(CCc3ccccc3)CC2)cc1	29*	2%	0%	14*	-8%	11%
O=C(N/N=C/c1cccc(NC(=O)c2ccc(Cl)cc2)c1)c1cccc(O)c1	77*	-9%	0%	26*	u	3%
Cc1ccc(C)c(NC(=S)NNC(=O)c2sccc2C)c1	121*	-16%	1%	29*	-17%	34%
O=C(Nc1ccnn1C1CCN(Cc2cc3ccccc3[nH]2)CC1)C1CCOC1 (centres undefined)	-2	-3%	-1%	-8	1%	x
SMILES	Shiga toxin inh	AmpC inh detg	SARS PLpro yeast	CHX counter	AmpC no deterg	AMA1 RON2 block
COc1ccc(NC(=O)NC2CCCCCCC2)c(OC)c1	45*	13%	1%	30*	-25%	4%
C=CCn1c(NCc2c[nH]c3ccccc23)nc2ccccc21	27*	3%	14%	17*	-31%	-6%
Cc1cccc(/C(N)=N/OC(=O)c2ccc(F)cc2)c1	86*	-9%	-81%	73*	-21%	16%
O=C(Cc1ccc(-c2ccccc2)cc1)N1CCOCC1	17	u	1%	9	-14%	-3%
COc1ccc(/C(N)=N/OC(=O)c2cccs2)cc1OC	8	-1%	1%	2	3%	-1%
Cc1nnc(SCc2ccc(F)cc2Cl)s1	69*	3%	-1%	41*	-6%	-11%
CCCn1c(NC(=O)c2ccco2)nc2ccccc21	-13	u	-7%	10	-31%	23%
Cc1cc(Cl)c2oc(C(=O)N3CCN(c4ccncc4)CC3)c(C)c2c1	x	x	x	x	x	4%
Cc1ccc(S(=O)(=O)N2CCC(C(=O)Nc3nnc(C45CC6CC(CC(C6)C4)C5)s3)CC2)cc1	-19	1%	2%	7	-8%	x
O=C(NC1CCCCC1)c1ccc2c(c1)OCO2	84*	1%	1%	26*	-18%	-3%
COc1ccc2c(c1)c(C(O)CN1CCN(Cc3ccc4c(c3)OCO4)CC1)c(C)n2C (centres undefined)	-9	-9%	-43%	8	161%	-14%
CSCCC(NC(=O)OC(C)(C)C)C(=O)Oc1ccc2c(=O)c(-c3ccc4c(c3)OCCO4)coc2c1 (centres undefined)	83*	-12%	-3%	36*	-49%	u
CCCCn1nc2cc(C(=O)NCCc3cccs3)ccc2c1OCC	38	2%	-5%	11	u	-12%
CC(C)c1nnc(N2C(=O)c3oc4ccccc4c(=O)c3C2c2ccco2)s1 (centres undefined)	11	u	-1%	5	-14%	4%
O=C(COC(=O)c1cccs1)c1ccc2ccccc2c1	98*	-15%	3%	56*	-24%	9%
O=C(N/N=C1\CC(c2ccccc2)Oc2ccccc21)c1cccnc1 (centres undefined)	7	5%	3%	6	-13%	68%
CC12CCC(C(=O)NC(c3ccccc3)c3ccccc3)(OC1=O)C2(C)C (centres undefined)	-8	u	4%	-2	60%	4%
CN1C(=O)C2C=CC1C1C(=O)N(c3ccccc3)C(=O)C21 (centres undefined)	16	-8%	19%	16	1%	10%
CCN(CC)C(=O)C1CCCN(c2ncnc3c2cnn3-c2cccc(C)c2)C1 (centres undefined)	63*	-15%	-17%	34*	138%	-1%
CCOc1ccc(-n2c(=O)c3c4c(sc3n(CC(=O)NCCCOC)c2=O)CCCCC4)cc1	-14	5%	-1%	4	-5%	6%
c1ccc(Nc2nc3ccccc3[nH]2)nc1	86*	-8%	u	70*	-29%	u
CC1(C)Cc2c(c(N3CCCC3)nc3sc(C(=O)Nc4ccccc4)c(N)c23)CO1	80*	1%	-4%	41*	46%	5%
O=C(c1cnn(-c2cccc(F)c2)c1)c1ccccc1O	100*	-2%	-1%	24*	-28%	-4%
O=S(=O)(N/N=C1\CC(c2ccccc2)Oc2ccccc21)c1ccccc1 (centres undefined)	35	5%	-18%	18	-33%	-16%
